# Source: publication PMC7862700, “An all-to-all approach to the identification of sequence-specific readers for epigenetic DNA modifications on cytosine”
# What was measured:
# Experiment in all cases: DAPPL (digital affinity profiling via proximity ligation, sequencing); 10 mM Tris-HCl pH 7.5, 50 mM NaCl, 1 mM DTT, 4% glycerol, room temperature, 30 min; GST-TFs on glutathione beads, 16-mer random dsDNA library, 0.1% formaldehyde crosslink after washing; high values mean tight binding
# [1] = biological target: T1, FLI1 (Homo sapiens, UniProt Q01543 1-452); conditions: protein: recombinant; tags: N-terminal GST; dsDNA, one strand shown
# T1 sequence: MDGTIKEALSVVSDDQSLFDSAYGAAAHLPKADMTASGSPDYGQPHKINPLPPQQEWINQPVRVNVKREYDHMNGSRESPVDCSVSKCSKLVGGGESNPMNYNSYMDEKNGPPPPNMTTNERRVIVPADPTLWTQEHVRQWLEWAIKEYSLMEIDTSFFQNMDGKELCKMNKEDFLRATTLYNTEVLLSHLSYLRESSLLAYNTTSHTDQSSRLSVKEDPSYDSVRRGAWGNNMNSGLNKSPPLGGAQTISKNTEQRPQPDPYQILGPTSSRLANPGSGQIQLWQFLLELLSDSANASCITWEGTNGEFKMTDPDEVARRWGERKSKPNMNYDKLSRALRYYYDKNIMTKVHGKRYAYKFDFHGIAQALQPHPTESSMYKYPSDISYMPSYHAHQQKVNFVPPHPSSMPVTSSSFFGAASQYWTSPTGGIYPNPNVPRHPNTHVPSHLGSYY
# In short: (§1)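 The binding signal reported is, for every hexamer, its read frequency for a factor over its read frequency for the tag-only sample. Reads came from pools of yeast-expressed, GST-fused human transcription factors on glutathione beads, barcoded with DNA and mixed with that sample, which were incubated with 200 nmole of a random double-stranded 16-mer DNA library in Tris/NaCl/DTT/glycerol buffer at room temperature for 30 min. After washing, the pools were crosslinked with 0.1% formaldehyde, proximity-ligated with BsaI/T4 ligase for 1 h at 37 °C, PCR-amplified and sequenced on an Illumina NextSeq500.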
# [2] = biological target: T2, ELK1 (Homo sapiens, UniProt P19419 1-428); conditions: protein: recombinant; tags: N-terminal GST; dsDNA, one strand shown
# T2 sequence: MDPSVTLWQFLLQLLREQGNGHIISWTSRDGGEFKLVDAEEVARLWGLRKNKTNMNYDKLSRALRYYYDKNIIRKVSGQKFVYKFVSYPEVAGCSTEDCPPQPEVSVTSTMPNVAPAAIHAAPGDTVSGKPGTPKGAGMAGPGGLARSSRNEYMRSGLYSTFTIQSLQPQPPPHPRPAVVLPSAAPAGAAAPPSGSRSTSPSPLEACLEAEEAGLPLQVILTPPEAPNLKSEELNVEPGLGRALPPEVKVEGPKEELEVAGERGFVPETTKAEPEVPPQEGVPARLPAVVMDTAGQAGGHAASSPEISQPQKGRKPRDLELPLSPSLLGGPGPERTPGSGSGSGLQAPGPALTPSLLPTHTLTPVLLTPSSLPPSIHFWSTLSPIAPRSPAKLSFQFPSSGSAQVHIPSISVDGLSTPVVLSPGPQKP
# In short: as §1
# [3] = biological target: T3, GABPA (Homo sapiens, UniProt Q06546 1-454); conditions: protein: recombinant; tags: N-terminal GST; dsDNA, one strand shown
# T3 sequence: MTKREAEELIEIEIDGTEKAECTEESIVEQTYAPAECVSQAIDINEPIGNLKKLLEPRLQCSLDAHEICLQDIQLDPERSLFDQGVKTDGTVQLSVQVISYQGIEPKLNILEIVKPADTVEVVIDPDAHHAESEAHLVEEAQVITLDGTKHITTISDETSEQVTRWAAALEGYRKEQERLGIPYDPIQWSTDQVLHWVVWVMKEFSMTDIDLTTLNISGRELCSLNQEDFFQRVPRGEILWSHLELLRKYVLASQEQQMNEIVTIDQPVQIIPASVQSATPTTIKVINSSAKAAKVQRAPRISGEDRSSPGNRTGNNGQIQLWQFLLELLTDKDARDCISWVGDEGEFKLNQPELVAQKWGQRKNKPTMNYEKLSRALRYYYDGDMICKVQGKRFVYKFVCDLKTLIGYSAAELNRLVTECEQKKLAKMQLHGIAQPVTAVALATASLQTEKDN
# In short: as §1
# [4] = biological target: T4, ERG (Homo sapiens, UniProt P11308 1-479); conditions: protein: recombinant; tags: N-terminal GST; dsDNA, one strand shown
# T4 sequence: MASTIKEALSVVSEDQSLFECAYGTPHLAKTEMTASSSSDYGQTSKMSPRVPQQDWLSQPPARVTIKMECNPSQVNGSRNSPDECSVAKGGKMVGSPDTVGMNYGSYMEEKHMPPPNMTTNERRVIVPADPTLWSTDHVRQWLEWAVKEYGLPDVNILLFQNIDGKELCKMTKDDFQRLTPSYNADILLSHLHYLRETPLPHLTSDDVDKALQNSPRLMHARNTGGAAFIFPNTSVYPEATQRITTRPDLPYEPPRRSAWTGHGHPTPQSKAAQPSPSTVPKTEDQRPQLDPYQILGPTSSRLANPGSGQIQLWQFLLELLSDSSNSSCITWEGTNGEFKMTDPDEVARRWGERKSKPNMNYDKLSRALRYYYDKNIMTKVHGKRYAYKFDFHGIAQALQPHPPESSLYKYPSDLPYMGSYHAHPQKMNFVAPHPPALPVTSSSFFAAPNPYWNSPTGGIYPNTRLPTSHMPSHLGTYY
# In short: as §1
# [5] = biological target: ELF1 (Homo sapiens, UniProt P32519 1-619); conditions: protein: recombinant; tags: N-terminal GST; dsDNA, one strand shown
# ELF1, sequence (P32519 whole entry): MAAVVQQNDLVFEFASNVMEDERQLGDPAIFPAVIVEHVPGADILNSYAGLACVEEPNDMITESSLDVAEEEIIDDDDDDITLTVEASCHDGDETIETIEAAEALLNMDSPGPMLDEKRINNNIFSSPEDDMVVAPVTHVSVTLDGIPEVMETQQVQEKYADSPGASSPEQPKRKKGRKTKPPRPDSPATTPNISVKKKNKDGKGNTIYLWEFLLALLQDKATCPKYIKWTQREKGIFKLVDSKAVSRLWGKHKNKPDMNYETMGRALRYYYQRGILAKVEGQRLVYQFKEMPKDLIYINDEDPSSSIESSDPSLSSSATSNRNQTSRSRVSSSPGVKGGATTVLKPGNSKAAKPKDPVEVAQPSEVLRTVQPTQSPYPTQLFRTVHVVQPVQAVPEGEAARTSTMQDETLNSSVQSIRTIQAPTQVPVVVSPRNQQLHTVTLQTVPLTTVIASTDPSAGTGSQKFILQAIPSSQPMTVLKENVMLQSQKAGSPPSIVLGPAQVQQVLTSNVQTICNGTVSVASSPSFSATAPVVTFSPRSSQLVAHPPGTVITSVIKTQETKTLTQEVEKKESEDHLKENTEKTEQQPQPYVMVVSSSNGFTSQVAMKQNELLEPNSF
# In short: as §1
# [6] = biological target: T5, EHF (Homo sapiens, UniProt Q9NZC4 1-300); conditions: protein: recombinant; tags: N-terminal GST; dsDNA, one strand shown
# T5 sequence: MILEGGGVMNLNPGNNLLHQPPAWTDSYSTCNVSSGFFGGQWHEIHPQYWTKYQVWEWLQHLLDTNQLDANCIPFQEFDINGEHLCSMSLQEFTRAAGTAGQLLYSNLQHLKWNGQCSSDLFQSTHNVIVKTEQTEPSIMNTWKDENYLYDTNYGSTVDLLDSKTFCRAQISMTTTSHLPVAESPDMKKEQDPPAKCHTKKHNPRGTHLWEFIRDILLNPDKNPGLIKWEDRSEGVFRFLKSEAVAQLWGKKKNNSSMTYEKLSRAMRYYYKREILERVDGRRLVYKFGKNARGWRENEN
# In short: as §1
# [7] = biological target: SPI1 (Homo sapiens, UniProt P17947 1-270); conditions: protein: recombinant; tags: N-terminal GST; dsDNA, one strand shown
# In short: as §1
# [8] = biological target: SPIB (Homo sapiens, UniProt Q01892 1-262); conditions: protein: recombinant; tags: N-terminal GST; dsDNA, one strand shown
# SPIB, sequence (Q01892 whole entry): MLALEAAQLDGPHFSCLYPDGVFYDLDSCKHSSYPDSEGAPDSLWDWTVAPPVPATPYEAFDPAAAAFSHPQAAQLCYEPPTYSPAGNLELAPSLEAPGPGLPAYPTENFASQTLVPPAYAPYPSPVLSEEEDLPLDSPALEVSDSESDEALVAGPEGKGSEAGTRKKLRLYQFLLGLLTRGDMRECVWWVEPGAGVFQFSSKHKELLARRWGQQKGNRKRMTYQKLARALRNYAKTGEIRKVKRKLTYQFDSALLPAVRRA
# In short: as §1
# [9] = biological target: T6, ELK3 (Homo sapiens, UniProt P41970 1-407); conditions: protein: recombinant; tags: N-terminal GST; dsDNA, one strand shown
# T6 sequence: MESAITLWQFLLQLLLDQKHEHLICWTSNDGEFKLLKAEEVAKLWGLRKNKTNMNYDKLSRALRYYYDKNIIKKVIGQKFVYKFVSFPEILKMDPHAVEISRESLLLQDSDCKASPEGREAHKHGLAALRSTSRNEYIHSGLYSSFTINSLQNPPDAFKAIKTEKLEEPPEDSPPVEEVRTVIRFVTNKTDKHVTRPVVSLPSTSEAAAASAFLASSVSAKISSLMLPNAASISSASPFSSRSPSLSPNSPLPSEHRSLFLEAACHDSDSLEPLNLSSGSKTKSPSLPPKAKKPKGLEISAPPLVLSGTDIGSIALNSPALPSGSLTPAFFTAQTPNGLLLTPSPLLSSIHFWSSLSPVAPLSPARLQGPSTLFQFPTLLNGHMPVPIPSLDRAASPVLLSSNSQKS
# In short: as §1
# [10] = biological target: T7, FEV (Homo sapiens, UniProt Q99581 1-238); conditions: protein: recombinant; tags: N-terminal GST; dsDNA, one strand shown
# T7 sequence: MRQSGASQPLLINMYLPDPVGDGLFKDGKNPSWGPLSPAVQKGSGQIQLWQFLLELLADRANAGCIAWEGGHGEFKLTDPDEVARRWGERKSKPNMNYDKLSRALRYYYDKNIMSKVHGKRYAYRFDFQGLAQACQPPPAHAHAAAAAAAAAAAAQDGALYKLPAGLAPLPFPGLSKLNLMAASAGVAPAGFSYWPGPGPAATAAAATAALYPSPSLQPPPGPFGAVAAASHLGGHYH
# In short: as §1
# [11] = biological target: ETV5 (Homo sapiens, UniProt P41161 1-510); conditions: protein: recombinant; tags: N-terminal GST; dsDNA, one strand shown
# ETV5, sequence (P41161 whole entry): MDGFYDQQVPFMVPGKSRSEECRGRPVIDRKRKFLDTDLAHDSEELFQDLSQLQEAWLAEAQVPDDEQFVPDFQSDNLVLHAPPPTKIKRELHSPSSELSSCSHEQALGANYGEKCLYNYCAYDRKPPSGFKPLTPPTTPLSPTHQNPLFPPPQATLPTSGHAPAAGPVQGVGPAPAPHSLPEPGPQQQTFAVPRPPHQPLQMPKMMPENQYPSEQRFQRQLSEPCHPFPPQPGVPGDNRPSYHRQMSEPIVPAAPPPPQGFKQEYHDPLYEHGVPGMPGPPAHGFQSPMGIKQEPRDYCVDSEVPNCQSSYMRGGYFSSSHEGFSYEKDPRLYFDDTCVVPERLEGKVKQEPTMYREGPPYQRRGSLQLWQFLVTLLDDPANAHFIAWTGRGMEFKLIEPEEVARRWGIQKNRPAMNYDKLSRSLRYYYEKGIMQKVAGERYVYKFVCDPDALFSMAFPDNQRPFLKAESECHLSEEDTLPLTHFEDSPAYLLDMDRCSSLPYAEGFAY
# In short: as §1
# [12] = biological target: HSF1 (Homo sapiens, UniProt Q00613 1-529); conditions: protein: recombinant; tags: N-terminal GST; chain copies: 3; dsDNA, one strand shown
# HSF1, sequence (Q00613 whole entry): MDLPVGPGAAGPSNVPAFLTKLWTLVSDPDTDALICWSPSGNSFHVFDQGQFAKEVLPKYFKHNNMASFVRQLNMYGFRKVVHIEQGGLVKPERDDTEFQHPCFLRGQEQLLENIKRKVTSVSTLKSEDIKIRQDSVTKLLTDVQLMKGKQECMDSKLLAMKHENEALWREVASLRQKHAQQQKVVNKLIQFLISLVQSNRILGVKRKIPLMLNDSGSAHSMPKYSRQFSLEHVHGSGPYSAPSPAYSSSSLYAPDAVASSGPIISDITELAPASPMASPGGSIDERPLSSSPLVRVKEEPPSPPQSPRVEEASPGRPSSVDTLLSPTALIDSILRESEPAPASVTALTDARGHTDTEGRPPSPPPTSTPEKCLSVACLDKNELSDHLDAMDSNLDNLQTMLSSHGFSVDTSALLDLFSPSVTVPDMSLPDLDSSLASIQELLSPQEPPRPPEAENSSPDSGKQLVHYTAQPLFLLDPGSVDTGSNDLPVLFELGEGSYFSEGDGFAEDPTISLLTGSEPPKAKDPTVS
# In short: as §1
# [13] = biological target: T8, SPIC (Homo sapiens, UniProt Q8N5J4 1-248); conditions: protein: recombinant; tags: N-terminal GST; dsDNA, one strand shown
# T8 sequence: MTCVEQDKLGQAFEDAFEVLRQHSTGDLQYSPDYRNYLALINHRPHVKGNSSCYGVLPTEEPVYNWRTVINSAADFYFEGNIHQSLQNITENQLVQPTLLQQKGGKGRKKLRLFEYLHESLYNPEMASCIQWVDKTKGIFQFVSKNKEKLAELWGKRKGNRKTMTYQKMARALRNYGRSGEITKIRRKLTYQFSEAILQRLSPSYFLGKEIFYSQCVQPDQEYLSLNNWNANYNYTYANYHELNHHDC
# In short: as §1
# [14] = biological target: ELF4 (Homo sapiens, UniProt Q99607 1-663); conditions: protein: recombinant; tags: N-terminal GST; dsDNA, one strand shown
# ELF4, sequence (Q99607 whole entry): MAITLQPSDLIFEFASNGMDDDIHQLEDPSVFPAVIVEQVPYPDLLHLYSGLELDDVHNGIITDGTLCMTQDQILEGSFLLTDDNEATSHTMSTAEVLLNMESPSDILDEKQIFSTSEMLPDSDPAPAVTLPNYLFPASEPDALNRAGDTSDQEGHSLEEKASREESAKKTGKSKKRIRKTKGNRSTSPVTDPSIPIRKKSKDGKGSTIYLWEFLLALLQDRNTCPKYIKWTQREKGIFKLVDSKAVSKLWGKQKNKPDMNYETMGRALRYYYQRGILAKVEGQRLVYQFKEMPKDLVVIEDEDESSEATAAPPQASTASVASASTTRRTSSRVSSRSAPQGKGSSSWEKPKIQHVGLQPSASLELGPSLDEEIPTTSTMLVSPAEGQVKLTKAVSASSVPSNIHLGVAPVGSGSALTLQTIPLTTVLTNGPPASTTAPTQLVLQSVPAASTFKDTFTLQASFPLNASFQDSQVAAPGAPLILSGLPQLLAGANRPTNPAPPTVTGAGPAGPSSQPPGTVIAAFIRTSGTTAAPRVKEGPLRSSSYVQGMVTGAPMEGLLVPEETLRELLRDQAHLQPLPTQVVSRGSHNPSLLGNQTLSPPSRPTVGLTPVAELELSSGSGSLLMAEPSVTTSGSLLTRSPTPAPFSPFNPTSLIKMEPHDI
# In short: as §1
# [15] = biological target: T9, ELK4 (Homo sapiens, UniProt P28324-2 1-405); conditions: protein: recombinant; tags: N-terminal GST; dsDNA, one strand shown
# T9 sequence: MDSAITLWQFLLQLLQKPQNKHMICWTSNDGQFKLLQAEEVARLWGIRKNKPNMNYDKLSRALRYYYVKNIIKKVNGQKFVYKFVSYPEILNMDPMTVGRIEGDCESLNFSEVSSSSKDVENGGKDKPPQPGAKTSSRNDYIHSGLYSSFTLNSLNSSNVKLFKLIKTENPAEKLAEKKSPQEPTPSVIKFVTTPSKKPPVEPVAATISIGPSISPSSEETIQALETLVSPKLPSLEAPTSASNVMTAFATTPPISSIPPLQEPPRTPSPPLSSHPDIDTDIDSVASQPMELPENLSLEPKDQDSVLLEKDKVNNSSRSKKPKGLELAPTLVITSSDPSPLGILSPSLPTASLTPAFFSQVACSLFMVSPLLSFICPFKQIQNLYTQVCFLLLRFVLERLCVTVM
# In short: as §1
# [16] = biological target: T10, ETV2 (Homo sapiens, UniProt O00321 1-342); conditions: protein: recombinant; tags: N-terminal GST; dsDNA, one strand shown
# T10 sequence: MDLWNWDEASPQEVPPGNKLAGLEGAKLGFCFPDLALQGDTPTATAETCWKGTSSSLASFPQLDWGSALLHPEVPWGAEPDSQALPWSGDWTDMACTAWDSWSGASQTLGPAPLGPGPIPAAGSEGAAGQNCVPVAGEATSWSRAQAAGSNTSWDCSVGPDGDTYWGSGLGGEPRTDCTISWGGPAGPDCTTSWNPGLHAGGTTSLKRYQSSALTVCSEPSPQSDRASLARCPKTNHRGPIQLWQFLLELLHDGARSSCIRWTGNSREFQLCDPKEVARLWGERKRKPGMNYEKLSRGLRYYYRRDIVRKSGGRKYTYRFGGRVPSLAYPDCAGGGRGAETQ
# In short: as §1
# [17] = biological target: T11, ELF3 (Homo sapiens, UniProt P78545 1-371); conditions: protein: recombinant; tags: N-terminal GST; dsDNA, one strand shown
# T11 sequence: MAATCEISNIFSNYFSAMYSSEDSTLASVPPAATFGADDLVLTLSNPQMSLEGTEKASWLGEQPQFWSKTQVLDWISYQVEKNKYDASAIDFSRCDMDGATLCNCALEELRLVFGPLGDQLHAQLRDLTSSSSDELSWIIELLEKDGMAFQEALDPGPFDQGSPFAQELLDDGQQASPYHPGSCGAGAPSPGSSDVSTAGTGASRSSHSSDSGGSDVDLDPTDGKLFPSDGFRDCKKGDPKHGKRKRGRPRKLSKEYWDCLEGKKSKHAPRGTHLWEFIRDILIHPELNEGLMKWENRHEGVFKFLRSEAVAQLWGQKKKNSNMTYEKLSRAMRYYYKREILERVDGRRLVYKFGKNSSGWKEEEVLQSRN
# In short: as §1
# [18] = biological target: ETV1 (Homo sapiens, UniProt P50549 1-477); conditions: protein: recombinant; tags: N-terminal GST; dsDNA, one strand shown
# ETV1, sequence (P50549 whole entry): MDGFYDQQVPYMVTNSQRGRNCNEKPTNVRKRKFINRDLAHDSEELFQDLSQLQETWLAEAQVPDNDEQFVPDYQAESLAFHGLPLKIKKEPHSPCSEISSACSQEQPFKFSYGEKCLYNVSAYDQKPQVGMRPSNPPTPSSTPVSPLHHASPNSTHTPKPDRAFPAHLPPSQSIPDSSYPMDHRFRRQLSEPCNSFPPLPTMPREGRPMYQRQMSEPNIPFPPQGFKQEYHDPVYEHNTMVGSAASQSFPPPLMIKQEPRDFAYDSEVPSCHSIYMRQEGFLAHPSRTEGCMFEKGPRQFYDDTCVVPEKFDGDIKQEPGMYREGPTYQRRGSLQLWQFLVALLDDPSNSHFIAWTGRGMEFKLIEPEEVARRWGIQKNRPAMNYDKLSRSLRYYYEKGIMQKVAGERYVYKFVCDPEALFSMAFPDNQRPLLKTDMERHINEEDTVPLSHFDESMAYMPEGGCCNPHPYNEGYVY
# In short: as §1
sequence,measurement,setting,value
AGATGC,binding signal,[1],"1.13 fold enrichment (6-mer frequency, TF over GST control)"
same,binding signal,[2],"1.14 fold enrichment (6-mer frequency, TF over GST control)"
same,binding signal,[3],"1.05 fold enrichment (6-mer frequency, TF over GST control)"
same,binding signal,[4],"1.11 fold enrichment (6-mer frequency, TF over GST control)"
same,binding signal,[5],"1.04 fold enrichment (6-mer frequency, TF over GST control)"
same,binding signal,[6],"1.08 fold enrichment (6-mer frequency, TF over GST control)"
same,binding signal,[7],"1.08 fold enrichment (6-mer frequency, TF over GST control)"
same,binding signal,[8],"1.09 fold enrichment (6-mer frequency, TF over GST control)"
same,binding signal,[9],"1.01 fold enrichment (6-mer frequency, TF over GST control)"
same,binding signal,[10],"1.05 fold enrichment (6-mer frequency, TF over GST control)"
same,binding signal,[11],"1.09 fold enrichment (6-mer frequency, TF over GST control)"
same,binding signal,[12],"1.1 fold enrichment (6-mer frequency, TF over GST control)"
same,binding signal,[13],"1.11 fold enrichment (6-mer frequency, TF over GST control)"
same,binding signal,[14],"1.1 fold enrichment (6-mer frequency, TF over GST control)"
same,binding signal,[15],"1.29 fold enrichment (6-mer frequency, TF over GST control)"
same,binding signal,[16],"1.01 fold enrichment (6-mer frequency, TF over GST control)"
same,binding signal,[17],"1.09 fold enrichment (6-mer frequency, TF over GST control)"
same,binding signal,[18],"1.05 fold enrichment (6-mer frequency, TF over GST control)"
